PubChem BioAssay (Tox21)
Results filed as inconclusive are left out. Active and inactive are the calls of the source. The call rests on the fitted dose curve; in most records, active means well fitted curve in the direction sought with a large enough effect in the repeat runs; inconclusive means weak or mixed curves; inactive means no such curve, though single readings can be large; an effect the other way counts as inactive or inconclusive.

Experiments:
[1] = qHTS RealTime-Glo MT Cell Viability Assay in HEK293 cells - 0 hour (AID 1224880); further: top concentration of the series differs between compounds; nearly all actives have a fitted effect of over 45% in size
Summary of the method: (§1)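 Luminescence readout at each listed time point; HEK293, 600 cells/well, RealTime-Glo MT reagent added with cells; compounds pinned (23 nL in DMSO) after 5 h at 37 C; continuous culture at 37 C.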

[2] = A CellTox Green Cytotoxicity Assay to monitor cytotoxicity in HEK293 cells - 32 hour (AID 1224881); further: nearly all actives have a fitted effect of over 40% in size
Summary of the method: (§2)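 Read-out: fluorescence of a cell-impermeant cyanine dye staining DNA of dead cells, proportional to cytotoxicity. HEK293, 600 cells/well with reagent, compound (23 nL DMSO) added after 5 h; reads at 0, 8, 16, 24, 32, 40 h.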

[3] = A CellTox Green Cytotoxicity Assay to monitor cytotoxicity in HepG2 cells - 0 hour (AID 1224882); further: nearly all actives have a fitted effect of over 35% in size
Summary of the method: (§3)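 HepG2, 600 cells/well premixed w/ CellTox Green; 5 h settle, 37 C/5% CO2; pintool cpd add (DMSO); 37 C, 40 h; fluorescence read at 0, 8, 16, 24, 32, 40 h.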

[4] = A CellTox Green Cytotoxicity Assay to monitor cytotoxicity in HepG2 cells - 32 hour (AID 1224883); further: nearly all actives have a fitted effect of over 50% in size
Summary of the method: as §3

[5] = A CellTox Green Cytotoxicity Assay to monitor cytotoxicity in HEK293 cells - 8 hour (AID 1224884); further: nearly all actives have a fitted effect of over 35% in size
Summary of the method: as §2

[6] = qHTS RealTime-Glo MT Cell Viability Assay in HEK293 cells - 24 hour (AID 1224886); further: top concentration of the series differs between compounds; nearly all actives have a fitted effect of over 50% in size
Summary of the method: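 HEK293 cells seeded with NanoLuc/prosubstrate reagent, rested 5 h at 37 C, then dosed and kept at 37 C up to 40 h. Nonlytic real-time luminescence from viable cells read at 0, 8, 16, 24, 32 and 40 h.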

[7] = qHTS RealTime-Glo MT Cell Viability Assay in HEK293 cells - 8 hour (AID 1224887); further: top concentration of the series differs between compounds; nearly all actives have a fitted effect of over 50% in size
Summary of the method: as §1

[8] = A CellTox Green Cytotoxicity Assay to monitor cytotoxicity in HEK293 cells - 16 hour (AID 1224888); further: nearly all actives have a fitted effect of over 35% in size
Summary of the method: as §2

[9] = qHTS RealTime-Glo MT Cell Viability Assay in HepG2 cells - 16 hour (AID 1224885); further: nearly all actives have a fitted effect of over 50% in size
Summary of the method: (§4)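 HepG2 cells (600/well) were dispensed with RealTime-Glo reagents, incubated 5 h at 37 °C, then treated with compounds in DMSO for up to 40 h. Nonlytic NanoLuc luminescence reflecting viable cells was read at each stated time point.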

[10] = qHTS RealTime-Glo MT Cell Viability Assay in HepG2 cells - 0 hour (AID 1224889); further: nearly all actives have a fitted effect of over 50% in size
Summary of the method: as §4

Measured: Potency

Cc1cc(NC(=O)C2=C(O)c3ccccc3S(=O)(=O)N2C)no1
not listed: [9] | [10]
inactive: all other assays above

COc1ccc(S(=O)(=O)N2c3ccc(Cl)cc3[C@@](O)(c3ccccc3Cl)[C@H]2C(=O)N2CCC[C@@H]2C(N)=O)cc1OC
not listed: [6] | [7]
inactive: all other assays above

Cc1cc2cc3c(C)cc(=O)oc3c(C)c2o1
not listed: [8]
inactive: all other assays above

O=S(=O)(O)c1ccc2cc(O)c(S(=O)(=O)O)cc2c1
inactive: all assays above

CCCC(=O)C(C)=O
not listed: [8]
inactive: all other assays above

On1nnc2ccccc21
not listed: [8]
inactive: all other assays above

OCCN(CCO)c1cccc(Cl)c1
inactive: all assays above

NC(CO)C(=O)NNCc1ccc(O)c(O)c1O (stereo unspecified)
not listed: [9]
inactive: all other assays above

N#Cc1ccc(C(=O)O)cc1
not listed: [8] | [9]
inactive: all other assays above

CC(C)C[C@H](NC(=O)CNC(=O)[C@H](Cc1ccc(O)cc1)NC(=O)[C@H](CO)NC(=O)[C@H](Cc1c[nH]c2ccccc12)NC(=O)[C@H](Cc1cnc[nH]1)NC(=O)[C@@H]1CCC(=O)N1)C(=O)N[C@@H](CCCN=C(N)N)C(=O)N1CCC[C@H]1C(=O)NCC(N)=O (stereo in doubt)
not listed: [4]
inactive: all other assays above

CC(C)(C)NC(N)=O
not listed: [9]
inactive: all other assays above

CCO[Si](CCCS)(OCC)OCC
inactive: [1] | [2] | [3] | [4] | [9] | [10]

C[C@H](CCC(=O)O)[C@H]1CC[C@H]2[C@@H]3C(=O)C[C@@H]4CC(=O)CC[C@]4(C)[C@H]3CC(=O)[C@]12C
not listed: [8] | [9]
inactive: all other assays above

COCCOCCOCCOCCOCCO
not listed: [9]
inactive: all other assays above

Cc1cc(Cl)c(C)cc1Cl
not listed: [4]
inactive: all other assays above

C[C@@H]1O[C@@H](O[C@@H]2[C@@H](O)[C@H](OCCc3ccc(O)c(O)c3)O[C@H](CO[C@@H]3O[C@H](CO)[C@@H](O)[C@H](O)[C@H]3O)[C@H]2OC(=O)/C=C/c2ccc(O)c(O)c2)[C@H](O)[C@H](O)[C@H]1O
not listed: [4]
inactive: all other assays above

Nc1ccc(S(=O)(=O)Nc2ccc(Cl)nn2)cc1
not listed: [9]
inactive: all other assays above

O=C(c1ccc(O)cc1)c1ccc(O)c(O)c1O
not listed: [9]
inactive: all other assays above

CC(C(=O)O)c1ccc2c(c1)CC(=O)c1ccccc1S2 (stereo unspecified)
not listed: [4]
inactive: all other assays above

O=C1c2ccccc2C(=O)c2cc(S(=O)(=O)O)ccc21
inactive: [1] | [2] | [3] | [4] | [5] | [8]

CC(C)(C)OC(=O)c1ccc(O)cc1
not listed: [4]
inactive: all other assays above

COc1ccc(C2CNC(=O)C2)cc1OC1CCCC1 (stereo unspecified)
not listed: [9]
inactive: all other assays above

C=CCCCCCCCCCCCC
not listed: [9]
inactive: all other assays above

CC(=O)Nc1ccc(S(=O)(=O)Cl)cc1
not listed: [4]
inactive: all other assays above

Nc1cccc(O)c1
not listed: [9]
inactive: all other assays above

COc1cc(NS(=O)(=O)c2ccc(N)cc2)nc(OC)n1
not listed: [4]
inactive: all other assays above
